# PrP 5UTR inh: suppresses PrP 5' UTR mRNA reporter expression; cell-based PrP 5' UTR mRNA reporter, plate reader; actives 0.35% (n = 340,000); AID 488862; inhibition, % (concentration not given with the values); in the data active = inhibition above about 52%; also: 0 = median of the neutral control wells
# Vc quorum ag: quorum light induction in luxS cqsA deficient V. cholerae; V. cholerae BH1578 lux reporter, luminescence, 6 h; activation, % at 18.7 µM; actives 0.16% (n = 350,000); in the data active = activation mostly above about 9.7%, no sharp cut-off; inconclusive = no clear call, values can overlap the other calls; inactive = mostly below about 3.7%
# PriA SSB inh: blocks PriA binding to SSB C-terminal tail | inhibition, % at 33 µM | AlphaScreen SSBct-PriA binding, biotinylated peptide | AID 1272365 | actives 0.6% (n = 430,000); in the data active = inhibition mostly above about 37%, no sharp cut-off; inactive = mostly below about 20%;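 also: plate controls were negative control peptide for no effect and reference peptide for full effect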
# PfHsp40 yeast: rescue of PfHsp40-mediated yeast toxicity; S. cerevisiae expressing PfHsp40, growth rescue, ATP luminescence; growth rescue, % at 12.5 µM; actives 0.68% (n = 340,000); AID 504582; in the data active = growth rescue above about 28%, passing the limit was not always enough; inconclusive = no clear call, values can overlap the other calls;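 also: yeast W303a lacking pdr1 and pdr3 grown in galactose medium; growth measured after three days at 30 °C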
# SARS 3CLpro inh: SARS-CoV 3CLpro protease inhibition | P0C6X7 | recombinant SARS-CoV 3CLpro, quenched FRET peptide cleavage | inhibition, % at 6 µM | actives 0.14% (n = 290,000); in the data active = inhibition above about 12%
# PrPC TRFRET: reduces human prion protein on the cell surface. P04156. cell surface PrPC, TR-FRET read-out. inhibition, % at 13.8 µM. actives 0.43% (n = 370,000). AID 720596; in the data active = inhibition above about 24%; also: 0% = median of the test wells and 100% = reference compound wells
# Numbers without * were called inactive; i = inactive; ? = inconclusive; . = no result given; + = active, no number. Sampled rows, rich in hits. Any-hit rate of the full collection: about 1.6%.
SMILES,PrP 5UTR inh,Vc quorum ag,PriA SSB inh,PfHsp40 yeast,SARS 3CLpro inh,PrPC TRFRET
CC1(C)NC(=O)N(CC(=O)Nc2nc(-c3ccccn3)cs2)C1=O,.,.,106*,.,.,.
S=C(NNc1ccc2ccccc2c1)NC1CCCCC1,-25,i,28,244*,-2,4
COc1cc(OC)c(C(=O)Nc2cc(Cl)ccc2-n2cncn2)cc1OC,-15,-1,9,1,.,-2
COc1cnc(-c2ccccn2)nc1Oc1cccc(C(F)(F)F)c1,-5,-1,.,7,-3,0
CC(C)(C)c1ccc(OCCn2cnc(Cl)c2Cl)cc1,.,.,98*,.,.,.
CN1CCN(c2cc(N3CCN(C(=O)c4ccco4)CC3)c3c4c(onc24)-c2ccccc2C3=O)CC1,-36,i,77*,1,-5,.
COc1cc(OC)cc(C(=O)NNC(=O)c2ccccn2)c1,-67,0,-1,-2,1,25*
CC(C)CCNC(=O)c1ccc(C2Nc3ccccc3S(=O)(=O)N2)cc1 (stereo unspecified),.,.,-19,.,.,.
CC(C)c1ccc(/C=C\C(=O)Nc2ncc(Cc3ccc(F)cc3)s2)cc1,.,.,-10,.,.,.
O=C(CCc1ccc(Cl)c(C(F)(F)F)c1)N1CC(n2cc(-c3ccccc3)nn2)C1,.,.,-5,.,.,.
O=C(CSc1nc2ccccc2s1)N/N=C/c1cc([N+](=O)[O-])ccc1O,-20,i,.,190*,-1,6
N/C(Cc1ccc(Cl)cc1Cl)=N\OC(=O)c1ccccc1F,-8,0,.,156*,2,-3
Cn1c(=O)c(C(=O)NNC(=O)c2ccccc2Cl)c(O)c2ccccc21,-13,0,-4,82*,-1,-5
COc1ccccc1Nc1nc(NCc2ccco2)c2ccccc2n1,.,0,10,.,-1,8
Nc1ccc(Nc2ccccc2)c(S(=O)(=O)O)c1,.,-4,15,41*,2,1
COc1ccc(SCC2CCN(C(=O)Cc3ccccc3Cl)CC2)cc1,.,.,-14,.,.,.
O=C(N/N=C/c1c(O)n(Cc2ccccc2)c(=O)[nH]c1=O)c1ccccc1O,-28,0,.,97*,-6,7
Cc1cc(NC(=O)C(C)Oc2ccccc2)n(-c2nc(-c3cccs3)cs2)n1 (stereo unspecified),.,.,-3,.,.,.
O=[N+]([O-])c1cccc(C(=Nc2ccccc2)NO)c1,-12,-1,2,0,1,-12
NCCc1nc(-c2ccccn2)n[nH]1,.,.,93*,.,.,.
N#CC(C#N)=C(/C=C/c1cccs1)C1CC1,.,.,42*,.,.,.
COc1cccc(NC(=S)NN=C2CC(C)(C)Oc3ccc(O)cc32)c1,.,.,40*,.,.,.
CCOC(=O)c1c(NC(=O)c2ccc(Br)cc2)sc2c1CCC(C)C2 (stereo unspecified),.,.,-14,.,.,.
CCCN1CCCc2cc(CCNC(=O)COc3ccccc3C)ccc21,.,.,68*,.,.,.
COC1=C(N)C(=O)c2nc(-c3nc(C(=O)O)c(C)c(-c4ccc(OC)c(OC)c4O)c3N)ccc2C1=O,23,179*,-11,1,0,.
SMILES,PrP 5UTR inh,Vc quorum ag,PriA SSB inh,PfHsp40 yeast,SARS 3CLpro inh,PrPC TRFRET
CCCOc1ccc(C(=O)NNC(=S)NC(C)=O)cc1,5,0,0,52*,-5,0
COc1ccc(C=NNc2ccc(S(=O)(=O)Nc3ccccc3C(=O)O)cc2[N+](=O)[O-])c(OC)c1,-9,2,46*,2,.,.
FC(F)(F)c1cccc(NC(=S)NCc2ccccn2)c1,-4,-1,-9,0,-5,4
O=C(COC(=O)c1ccc([N+](=O)[O-])o1)NCc1ccc(F)cc1,-20,0,0,223*,.,-34
CCCCC(=O)N(C)c1c(C)nc2ccc(C(=O)NCCOc3ccc(OC)cc3)cn12,.,0,.,.,.,7
COCCCNC(=O)C(=O)Nc1ccccc1Cl,.,.,-13,.,.,.
O=C(c1cc2ccccc2o1)N(Cc1ccco1)Cc1cccs1,-8,i,-32,165*,.,-8
CC(=O)OC[C@H]1O[C@@H](Sc2cccc3cccnc23)[C@H](OC(C)=O)[C@@H](OC(C)=O)[C@H]1OC(C)=O,-7,0,40*,-1,-6,2
COc1ccc(NC(=S)NC(NC(=O)c2cccc(Cl)c2)C(Cl)(Cl)Cl)c([N+](=O)[O-])c1 (stereo unspecified),-20,-10,-3,2,8,0
COc1cc(OC)c(NC(=O)c2cc(-c3cc[nH]c3)n[nH]2)cc1Cl,.,.,29*,.,.,.
CCN1C(=O)/C(=C2/SC(c3ccccc3)=C3N=CC(C)=CN32)SC1=S,.,.,-27,.,.,.
CCCN1CCCc2cc(CCNC(=O)COc3ccc(Cl)cc3)ccc21,.,.,73*,.,.,.
COc1ccc(/C=N/Nc2ccc([N+](=O)[O-])cc2)cc1Cn1cc([N+](=O)[O-])cn1,-22,i,.,0,4,4
O=c1cc(CO)oc(C(Nc2ccccn2)c2ccc(C(F)(F)F)cc2)c1O (stereo unspecified),-10,i,-30,128*,-1,7
COc1ccc2cc(C(=O)NCCn3nc(C4CC4)n(-c4ccccc4)c3=O)[nH]c2c1,.,.,8,.,.,.
CCCC(=O)NCCc1ccc2c(c1)CCCN2CCC,.,.,28,.,.,.
NC(=NN=Cc1ccco1)C(N)=NN=Cc1ccco1,.,.,31,.,.,.
CCOC(=O)c1cc(-c2ccc(N)cc2)sc1N,-78,i,50*,2,-4,-2
COCCN1CCCc2ccc(NS(=O)(=O)c3ccc(NC(C)=O)cc3)cc21,.,.,-34,.,.,.
O=C(c1ccc([N+](=O)[O-])o1)N1CCc2ccccc2C1,-8,2,6,53*,-3,-24
Nc1nc2c(c(=O)[nH]1)C(c1ccccc1)C1=C(N2)c2ccccc2C1=O (stereo unspecified),-38,i,-4,0,-2,-36
CN(C)c1ccc(CCNS(=O)(=O)c2ccc3c(c2)OCCO3)cc1,.,.,3,.,.,.
Cc1nn(C2CCS(=O)(=O)C2)c2nc(-c3cccs3)cc(C(=O)NC3CC3)c12 (stereo unspecified),.,.,2,.,.,.
CCC(=O)NC(c1cc(Cl)c2cccnc2c1O)C(C)C (stereo unspecified),18,i,-1,247*,.,14
Cc1cccc(OCc2n[nH]c(=S)o2)c1C,-66,0,-1,-1,2,-1
SMILES,PrP 5UTR inh,Vc quorum ag,PriA SSB inh,PfHsp40 yeast,SARS 3CLpro inh,PrPC TRFRET
CCCCCCCn1c(NC(=O)CC)nc2ccccc21,11,-1,-19,93*,3,3
CNC(=S)NNC(=O)c1sccc1OCc1ccc(Cl)cc1Cl,-26,-1,-7,-1,3,-5
O=C1c2ccccc2C2=Nc3ccccc3SC(c3ccc(Cl)cc3)C12 (stereo unspecified),-24,0,53*,0,-1,-6
Cn1ccnc1SCC1CCN(S(=O)(=O)c2ccc3c(c2)CCCC3)CC1,.,.,63*,.,.,.
Cc1ccc(CCNC(=O)c2nnn(-c3cc(C)cc(C)c3)c2N)cc1,7,-1,-17,48*,3,2
CCN(CC)S(=O)(=O)c1ccc(C(=O)Oc2coc(CSc3nc(C)cc(C)n3)cc2=O)cc1,-12,i,3,72*,-3,-3
Cc1ccc(C)c(NC(=S)NNC(=O)c2csc3c2CCC(C)C3)c1 (stereo unspecified),.,i,13,62*,8,-6
COc1cccc(C(=O)N/N=C(/c2ccccc2)c2ccccn2)c1,13,i,.,324*,-5,4
S=C(NCc1ccccn1)NN=Cc1ccccn1,10,i,61*,16,.,8
Cc1ccc2nc(NNC(=O)c3ccc(S(=O)(=O)N4CCc5ccccc5C4)cc3)sc2c1,47,0,95*,9,8,17
Cc1ccc(C(O)CNC(=O)C(=O)Nc2ccc3c(c2)N(S(=O)(=O)c2cccs2)CCC3)o1 (stereo unspecified),.,.,26,.,.,.
